# A selection: hits, their analogues and other compounds. The true share with any hit is near 18%.
# VDR inhibitor – vitamin D3 receptor (human) inhibition. P11473. VDR-SRC2-3 peptide fluorescence polarization, 2 h. Potency, µM, inactives show max response, negative = inhibition, hits mostly inhibitors. hit rate 0.93% among 400,000
# Target sequence (P11473 whole entry, looked up): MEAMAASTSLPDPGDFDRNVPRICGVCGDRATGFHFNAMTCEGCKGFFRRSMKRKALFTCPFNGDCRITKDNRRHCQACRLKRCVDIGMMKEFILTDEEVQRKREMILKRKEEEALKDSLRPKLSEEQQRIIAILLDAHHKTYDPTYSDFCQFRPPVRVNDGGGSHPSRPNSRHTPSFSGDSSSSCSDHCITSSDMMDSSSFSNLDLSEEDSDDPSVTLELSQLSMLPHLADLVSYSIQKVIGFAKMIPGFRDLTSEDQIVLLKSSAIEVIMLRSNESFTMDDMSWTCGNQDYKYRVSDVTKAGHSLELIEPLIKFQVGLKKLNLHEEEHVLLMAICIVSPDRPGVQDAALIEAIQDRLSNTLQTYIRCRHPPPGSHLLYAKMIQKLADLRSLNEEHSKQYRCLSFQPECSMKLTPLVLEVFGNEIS
#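 Inhibition of the VDR/SRC2-3 peptide interaction is quantified by fluorescence polarization. Compounds (23 nl, pintool) incubate with the reagents for 2 hours at ambient room temperature.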
# TDP1 block – TDP1 (human) enzyme inhibition; hit rate 0.28% among 350,000; Potency, µM (highest dose often 130 µM), without a hit: at the highest dose activity change, negative = inhibition, actives largely listed as inhibitors; recombinant TDP1, AlphaScreen DNA substrate cleavage; note: nearly all actives have a fitted effect of over 40% in size
#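 Recombinant human Tdp1 (E. coli-expressed, 1 nM final) preincubated with compounds 15 min at room temperature, then 5'-biotin/3'-phosphotyrosine-FITC DNA substrate (15 nM final) added for 5 min. AlphaScreen beads (10 ug/ml final) added 10 min; cleavage lowers signal.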
# PLK1 PBD block – inhibitors of human PLK1 polo-box domain binding; P53350; Plk1 PBD binding of FITC phosphopeptide, fluorescence polarization; Potency, µM, for the others: max response, negative = inhibition, hits mostly inhibitors; hit rate 2.8% among 360,000; AID 720504; note: series mostly up to about 57 µM; nearly all actives have a fitted effect of over 65% in size
# DT40 TDP1 CPT – growth inhibition of DT40 Tdp1-/-;hTDP1 cells with camptothecin (screen for TDP1 inhibitors); Potency, µM (doses to about 46.2 µM), for inactives: at the top dose activity change, negative = growth inhibition, usual class: inhibitors; AID 686979; hit rate 12% among 420,000; chicken DT40 Tdp1-/-;hTDP1 cells + 20 nM CPT, ATP luminescence, 48 h; note: nearly all actives have a fitted effect of over 55% in size
#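 Cell growth measured by CellTiter-Glo luminescence after a minimum 48 h, 37 C compound exposure with 20 nM CPT in Tdp1-knockout DT40 cells stably expressing hTDP1, seeded 400/well; qHTS titration format.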
# GCN5L2 inh – GCN5L2 (KAT2A) acetyltransferase inhibition | Q92830 | GCN5L2 HAT assay, ThioGlo1 CoA-SH fluorescence | Potency, µM (titrated, usually from 58.9 µM), inactives show top-dose activity change, negative = inhibition, hits mostly inhibitors | hit rate 0.21% among 390,000
#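 Free CoA generated was detected with ThioGlo1 (50uM) fluorescence at Ex340nm/Em540nm, read immediately and after 20 min at room temperature. Enzyme, 20 nM in HEPES pH 7.5 buffer, saw compounds 15 min before adding 75uM H3(1-25) peptide and 70uM acetyl-CoA.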
# TDP1 cell noCPT – qHTS for Inhibitors of human tyrosyl-DNA phosphodiesterase 1 (TDP1): qHTS in cells in absence of CPT. DT40 Tdp1-/- hTDP1 cells, no CPT, ATP luminescence, 48 h. Potency, µM (series often up to 46.2 µM), for the others: at the top dose activity change, negative = growth inhibition, hits mostly inhibitors. hit rate 15% among 420,000; note: nearly all actives have a fitted effect of over 55% in size
#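 No-CPT arm: Tdp1-/-;hTDP1 DT40 cells (400/well) plus compounds, incubated ≥48 hr at 37 °C. Readout CellTiter-Glo luminescence.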
# The depositor's hits bear a star; ? = inconclusive; . = no result given; [ ] = another dose, or the depositor's remark. Calls come from the whole dose curve; as a rule, active = well fitted curve in the direction sought with a large enough effect; inconclusive = small, poorly fitted or top-dose-only effect, or another doubt; inactive = no such curve, though single readings can be large; an effect the other way counts as inactive or inconclusive. % is set by controls: 0 for no effect and ±100 for the full control effect; potency is the fitted concentration of half-maximal effect.
SMILES,VDR inhibitor,TDP1 block,PLK1 PBD block,DT40 TDP1 CPT,GCN5L2 inh,TDP1 cell noCPT
Cc1ccc(C2(C)NC(=O)N(CC(=O)NC(C)c3ccccc3)C2=O)cc1 (configuration not stated),13%,9%,-18%,?,-5%,-3%
Cc1cccc(C)c1NC(=O)C(=O)NCC(c1cccnc1)N1CCc2ccccc21 (configuration not stated),8%,0%,.,15µM*,-3%,13µM*
CCOc1ccccc1CNC(=O)c1cc(-c2ccc(OC)cc2)nc2ccc(C(C)C)cc12,10%,5%,.,16µM*,-14%,16µM*
CCSC1=N/C(=C\c2ccc(C)s2)C(=O)S1,-6%,5%,-6%,10%,0%,3%
COc1ccc(Cc2nnc(SCC(=O)N3CCN(c4ccccc4)CC3)o2)cc1,-13%,2%,-1%,23µM*,3%,23µM*
COc1ccc(CNc2ccc(Br)cc2)cc1,3%,4%,5%,?,-12%,4%
Cc1cc(C)c(C(O)c2ncc(-c3ccccc3Cl)[nH]2)c(C)c1 (configuration not stated),.,.,-8%,?,.,?
CCc1ccc(N=C2NC(=O)/C(=C/c3cc(OC)c(O)c(OC)c3)S2)cc1,-23%,.,13%,?,-5%,26µM*
CC(=O)c1cccc(NC(=O)CSCc2ccccc2)c1,-5%,-4%,-18%,?,24%,-29%
CCCCn1c(=O)n(Cc2cccc(F)c2)c(=O)c2c1ncn2Cc1ccco1,-16%,7%,?,?,-10%,?
O=S1(=O)CCC(NC(=S)SCCOc2ccccc2)C1 (configuration not stated),-19%,-8%,?,8.2µM*,2%,10µM*
COc1ccc(C)c2sc(N(CCN(C)C)C(=O)c3ccc4ccccc4c3)nc12,-19%,17%,6%,18µM*,-7%,?
Cc1ccc2nc(-c3ccccc3)c(CN3CCOCC3)n2c1,-22%,0%,-11%,-5%,15%,0%
COc1ccc(N2CCN(C(=O)CSc3ncnc4scc(-c5ccc(C)cc5)c34)CC2)cc1,5%,.,1%,?,.,16µM*
COc1ccc(/C=N/Nc2cc(C)nc(N3CCOCC3)n2)cc1OC,4%,0%,-5%,3%,-3%,?
Cc1nnsc1C(=O)NCC1Cc2cccc(-c3ncccn3)c2O1 (configuration not stated),.,.,.,20%[9.04 µM],.,0%
Cc1ccc(/C=C/C(=O)Nc2ccncc2)o1,-2%,-5%,-20%,?,-10%,?
Cc1ccc(-c2cc(C(=O)NCCCN3CCOCC3)c3ccccc3n2)cc1C,-8%,0%,2%,-4%,0%,?
O=[N+]([O-])c1cc(-c2nc(-c3ccccn3)no2)ccc1NCc1ccccc1,5%,-3%,.,-28%,0%,-24%
Cc1ccc2nc3sc(C(=O)NCc4ccco4)c(N)c3cc2c1,-3%,-8%,32%,-11%,-4%,-1%
CCC/C=C(\CCC)C(NS(C)(=O)=O)c1ccccc1 (configuration not stated),.,5%,.,.,.,.
COc1ccccc1C(=O)NCC(=O)NCc1cc(=O)n(C)c(=O)n1C,-12%,2%,-7%,3%,2%,-2%
Cc1cc(CNC(=O)c2cc(-c3ccccc3)nc3ccccc23)nn1C,-12%,5%,2%,?,4%,21µM*
Cc1ccccc1CN1C(=O)c2ccccc2Sc2ccc(C(=O)NC3CCCCC3)cc21,4%,5%,.,15µM*,-3%,16µM*
COc1ccc(C(=O)Nc2ccc3oc(-c4ccc(OC)cc4)nc3c2)cc1,1%,1%,.,5%,-5%,-20%
COc1cccc(-c2nc(-c3ccc(NC(=O)c4cccs4)cc3)no2)c1,-3%,-8%,1%,?,12%,?
CN(C)c1ccc(/C=C2\c3ccccc3-c3ccc(N(C)C)cc32)cc1,.,.,.,-4%,.,?
O=C(c1cccc(F)c1)N1CCC2(CCCN(c3ccccc3)C2)CC1,?,.,.,-1%,-13%,?
COc1ccc(Cl)cc1C(=O)Nc1ccc(NC(=O)C(C)C)cc1,0%,2%,-14%,18µM*,9%,18µM*
COc1ccccc1NC(=S)N=Nc1c(O)[nH]c2ccc(Br)cc12,-6%,5%,-1%,2.6µM*,-3%,1.5µM*

# Compound activity (PubChem)
